# High-throughput results: PubChem, National Center for Advancing Translational Sciences (NCATS)
# The list is not random: actives were taken first. Their share in the collection is about 12%.
# PLK1 PBD block: qHTS for Inhibitors of PLK1-PDB (polo-like kinase 1 - polo-box domain): Primary Screen; Plk1 PBD binding of FITC phosphopeptide, fluorescence polarization; Potency, µM, without a hit: max response, negative = inhibition, most hits filed as inhibitors; actives 2.8% (n = 360,000); AID 720504, 2013; further: series mostly up to about 57 µM; on the % scale 0 is the no-effect control and ±100 the full control effect; nearly all actives have a fitted effect of over 65% in size
# Sfp PPTase inh: qHTS Assay for Inhibitors of Bacillus subtilis Sfp phosphopantetheinyl transferase (PPTase). 4'-phosphopantetheinyl transferase ffp (Bacillus subtilis), Q9F4F7. Biochemical Sfp PPTase activity, qHTS. Potency, µM, inactives show largest response in the series, negative = inhibition, hits mostly inhibitors. actives 3.5% (n = 310,000). AID 1490, 2009;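 further: the enzyme is Sfp with the accession as filed and its product quenches rhodamine fluorescence; 0% = enzyme reaction without inhibitor and -100% = no enzyme wells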
#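 After 15 min at room temperature with compound, 15 nM Sfp received 5 uM rhodamine-CoA plus 12.5 uM BHQ-2-ybbR (50 mM Hepes pH 7.6, 10 mM MgCl2). Rate came from the fluorescence difference over 30 min, ex 525/em 598 nm.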
# G9a inh: qHTS Assay for Inhibitors of Histone Lysine Methyltransferase G9a; Histone-lysine N-methyltransferase EHMT2 (Homo sapiens), Q96KQ7; G9a H3K9 monomethylation, AlphaScreen, 2 h; Potency, µM (titrated, usually from 102 µM), for the others: at the highest dose activity, negative = inhibition, hits mostly inhibitors; actives 8.8% (n = 350,000); AID 504332, 2011; further: on the % scale 0 is the no-effect control and ±100 the full control effect; nearly all actives have a fitted effect of over 75% in size
#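 Step 1: enzyme (final 20 nM) with compound, 15 min RT. Step 2: substrate peptide 500 nM and SAM 20 uM, 2 h RT. Step 3: anti-H3K9me1 antibody and AlphaScreen beads, 10 min, then plate read.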
# JMJD2A Tudor: qHTS Assay for Inhibitors of JMJD2A-Tudor Domain; Lysine-specific demethylase 4A (Homo sapiens), O75164; AlphaScreen JMJD2A-Tudor / H3K4me3 peptide binding; Potency, µM (highest dose often 114 µM), without a hit: at the top dose activity change, negative = inhibition, usual class: inhibitors; actives 4.4% (n = 390,000); AID 504339, 2011; further: on the % scale 0 is the no-effect control and ±100 the full control effect; nearly all actives have a fitted effect of over 50% in size
# BAZ2B block: qHTS Assay for Inhibitors of BAZ2B. Potency, µM (doses to about 114 µM), for inactives: top-dose activity change, negative = inhibition, usual class: inhibitors. actives 4.4% (n = 360,000). AID 504333, 2011. AlphaScreen BAZ2B-H3K14Ac peptide displacement; further: on the % scale 0 is the no-effect control and ±100 the full control effect; nearly all actives have a fitted effect of over 60% in size
#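 In this displacement format the biotinylated H3(5-23) peptide acetylated at Lys14 serves as ligand at 50 nM, with BAZ2B at 50 nM in PBS pH 7.4 containing 0.01% Tween-20. Donor and acceptor beads are 10 ug/mL final.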
# HP1b chromo inh: HTS for Inhibitors of HP1-beta Chromodomain Interactions with Methylated Histone Tails. AlphaScreen HP1-beta / biotin-H3K9me3 peptide binding. Potency, µM (doses to about 114 µM), inactives show at the highest dose activity change, negative = inhibition, most hits filed as inhibitors. actives 0.56% (n = 390,000). AID 540317, 2011; further: nearly all actives have a fitted effect of over 70% in size
#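 HP1-beta protein (50 nM final) preincubated 30 min at room temperature with biotinylated H3(1-18)K9me3 peptide (50 nM) in PBS pH 7.4, 0.01% Tween-20, then compound added for 30 min. AlphaScreen streptavidin donor/nickel chelate acceptor beads (10 ug/mL final), 30 min dark, luminescence read.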
# Numbers without * were called inactive; ? = inconclusive; . = not tested or not shown; ! = a repeat was not active; [ ] = remark or other dose. The call rests on the fitted dose curve; in most records, active means well fitted curve in the direction sought with a large enough effect; inconclusive means small, poorly fitted or top-dose-only effect, or another doubt; inactive means no such curve, though single readings can be large; an effect the other way counts as inactive or inconclusive. Potency means the concentration at half of the fitted maximal effect.
SMILES,PLK1 PBD block,Sfp PPTase inh,G9a inh,JMJD2A Tudor,BAZ2B block,HP1b chromo inh
Cc1ccnc(NC(=O)c2ccc(N3C(=O)CCC3=O)cc2)c1,-9.0%,-4.2%,?,13.0%[11.4 µM],12.4%,9.1%
CCOC(=O)N1CCN(c2nc(-c3ccc(Cl)cc3)cs2)CC1,-8.8%,?,11.2µM*,-6.7%,-12.7%,54.5%
CCCSc1ncc(Cl)c(C(=O)Nc2c(C(=O)Nc3ccc(OC)cc3)oc3ccccc23)n1,.,.,-3.7%[59 µM],-6.6%,0.7%,31.0%
O=C1c2cccc3c(O)ccc(c23)C(=O)N1Cc1ccccc1,5.97µM*,?,9.4%[2.33 µM],36.1%,5.5%,49.8%
CCCn1c(=N)n(CC(O)c2ccco2)c2ccccc21 (centres undefined),2.6%,8.1%,-6.3%[59 µM],-16.0%,-1.1%,10.0%
CSc1nnc(NC(=O)c2ccc3c(c2)OCO3)s1,-11.9%,4.2%,28.2µM*,-21.4%,-2.9%,39.6%
O=C1COc2ccc(-c3cc(-c4ccccc4)c4c(n3)-c3cc(Cl)ccc3OC4)cc2N1,.,.,5.8%[59 µM],-10.4%,-15.6%,15.5%
O=C(/C=C/c1cccnc1)/C=C/c1cccnc1,-19.0%,14.1µM*,28.2µM*,-10.7%,-16.3%,1.4%
CC1CCc2cc(F)ccc2N1C(=O)c1cccnc1 (centres undefined),-10.9%,-0.3%,.,-13.0%,3.5%,64.8%
COC(=O)C1C(=O)N2CCCSC2=C(C#N)C1c1cccs1 (centres undefined),-2.3%,-0.1%,?,-14.1%,-20.7%,30.9%
C=C(CN(C)C)C(=O)c1ccc(OC2OC(COC(C)=O)C(OC(C)=O)C(OC(C)=O)C2OC(C)=O)cc1 (centres undefined),15µM*,.,.,89.1µM*,.,56.2µM*
Cc1cc(=O)n2[nH]c(N)c(N=Nc3ccccc3)c2n1,-5.2%,30.2%,-9.1%[59 µM],-20.7%,-0.3%,11.4%
N#C/C(=C\c1ccc(N2CCCC2)c([N+](=O)[O-])c1)c1nc2ccccc2[nH]1,-0.2%,-35.6%,.,-1.1%,?,16.3%
COc1ccc(-c2nc(CSCC(=O)NC3CC3)c(C)o2)cc1OC,-10.5%,9.4%,-5.2%,-22.9%,-2.5%,22.1%
O=C(O)c1ccc(-c2ccccc2)[nH]c1=O,23.8µM*,3.1%,56.2µM*,-16.9%[11.4 µM],-32.9%,5.2%
COc1ccc(C(=O)O)cc1S(=O)(=O)NCc1ccccn1,-0.6%,-2.1%,5.5%,?,70.8µM*,12.8%
O=c1c2c(nc3nc(COc4ccccc4)[nH]n13)CCC2,-2.7%,18.6%,-33.3%[12.7 µM],2.8%,4.0%,45.3%
Cc1cc(/C=C(/C#N)c2nc3ccccc3[nH]2)c(C)n1-c1cc(C(=O)O)cc(C(=O)O)c1,?,0.4%,12.6µM*,25.1µM*,39.8µM*,?
CC(OC(=O)CCN1C(=O)c2cccc([N+](=O)[O-])c2C1=O)C(=O)Nc1cc(Cl)cc(Cl)c1 (centres undefined),-1.8%,-11.9%,25.1µM*,-22.9%,-34.2%,3.7%
Cc1ccc(Sc2ccc(/C=N/O)cc2[N+](=O)[O-])cc1,0.2%,-11.7%,?,44.7µM*,?,-45.0%
Cc1ccc(-n2c3c(c(=O)[nH]c2=O)C(NC(=O)c2ccccc2F)(C(F)(F)F)C(=O)N3)cc1C (centres undefined),.,.,6.6%[59 µM],-3.4%,-13.9%,32.2%
COCCCNC(=O)C(Cc1ccccc1)NS(=O)(=O)c1ccc2c(c1)c(=O)n(C)c(=O)n2C (centres undefined),-2.5%,1.2%,10.5%[12.7 µM],-18.1%,-8.6%,15.3%
O=C(Nc1ccccc1)N1CCC2(CC1)CCN(C(=O)c1ccncc1)CC2,.,15.5%,3.1%[12.7 µM],.,.,.
Cn1c(CCC(=O)O)nc2cc(S(=O)(=O)N3CCCCC3)ccc21,26.7µM*,.,?,-27.0%,-19.4%,-25.5%
COc1ccc(C2=Nn3c(nnc3-c3cccc(OC)c3OC)SC2)c(OC)c1,.,-3.9%,.,-21.4%,.,.
SMILES,PLK1 PBD block,Sfp PPTase inh,G9a inh,JMJD2A Tudor,BAZ2B block,HP1b chromo inh
CCCCN1C(=O)c2ccccc2C1C(=O)NC1CCCC1 (centres undefined),-1.9%,18.2%,10.9%[59 µM],-4.4%,5.8%,2.9%
Cc1cccc(NC(=O)c2sc3ncnc(N(C)C4CCCCC4)c3c2C)c1C,.,.,2.7%[59 µM],-18.3%,-1.2%,39.3%
Cc1ccc(-n2ccnc(NCCc3ccc(S(N)(=O)=O)cc3)c2=O)cc1C,.,.,-28.6%[59 µM],-33.1%,-29.3%,-2.4%
Cc1nc(-c2coc3cc(C)c(N=O)c(O)c3/c2=N\N)cs1,-4.5%,?,50.1µM*,-24.8%,?,20.0%
CCOC(=O)c1ccccc1NC(=O)CSc1ccc(-c2ccccn2)nn1,-8.1%,-4.8%,.,15.8µM*,2.82µM*,54.7%
Cc1cc2c(c3oc(=O)c4ccccc4c13)CN(Cc1ccc(F)cc1)CO2,.,.,?,-21.2%,-9.6%,22.5%
O=C(Nc1nnc(S(=O)(=O)N2CCCCCC2)s1)c1ccccc1Cl,-10.1%,29.5%,10µM*!,?,?,49.9%
CC(C)C(=O)N1CCN(c2nc(-c3ccc(Cl)cc3)cs2)CC1,-18.0%,11.8%,?,-18.0%,-21.7%,14.1%
CCOC(=O)c1ccc(NC(=O)c2ccc(C)c(S(=O)(=O)N3CCOCC3)c2)cc1,26.7µM*,3.2%,-0.5%,0.7%[11.4 µM],5.7%,-18.2%
CCOC(=O)Cn1nnnc1CN(Cc1ccc(OC)cc1)Cc1cc2cc(C)ccc2[nH]c1=O,0.4%,70.8µM*,?,-25.6%,-0.6%,7.5%
C=CCn1c(O)c(N=NC(=S)Nc2cccc(OC)c2)c2ccccc21,0.8%,12.2%,28.2µM*,?,7.94µM*,?
Nc1c(N2CCCC2)cc(Cl)c2nonc12,21.2µM*,-22.4%,4.47µM*,?,-23.0%,-45.0%
COc1ccc(N2CCN(CCCNC(=O)c3nnc(Cc4ccccc4Cl)o3)CC2)cc1,.,.,12.6µM*,50.1µM*,35.5µM*,?
CCOc1nc(Nc2ccc(OC)c(Cl)c2)nc(OCC)n1,4.1%,0.4%,13.7%,?,2.2%,25.4%
